These results are taken from PubChem BioAssay (Tox21).

SMILES strings stand for the structures. Inconclusive results are not listed. Activity calls are given as the source filed them. Unless noted, the call rests on the fitted dose curve; in most records, active means well fitted curve in the direction sought with a large enough effect in the repeat runs; inconclusive means weak or mixed curves; inactive means no such curve, though single readings can be large; an effect the other way counts as inactive or inconclusive.

The target in assay [1] is Acetylcholinesterase (Homo sapiens) (UniProt P22303). The experiment in a line: Acetylcholinesterase (AChE) small molecule antagonists: fluorescence cell-based qHTS assay (AID 1347398; calls by dose curve; further: potency means the concentration at half of the fitted maximal effect; nearly all actives have a fitted effect of over 50% in size). Conditions: Potency: AChE activity; outcome: AChE activity. An outline of the steps: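 Cellular AChE inhibition: SH-SY5Y cells treated with test chemical for 30 min at 37 C, then acetylthiocholine hydrolysis followed over 40 min at room temperature via thiocholine-reactive Thiolite Green fluorescence (490/520 nm).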

The target is the same in assay [2]. The experiment in a line: Acetylcholinesterase (AChE) small molecule antagonists: enzyme-based qHTS assay with human liver microsomes (AID 1347399; calls by dose curve; further: nearly all actives have a fitted effect of over 60% in size; further: potency means the concentration at half of the fitted maximal effect). Conditions: Potency: qHTS inhibition; outcome: qHTS inhibition. An outline of the steps:
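Recombinant human AChE (50 mU/mL in the enzyme mix) and human liver microsomes (0.25 mg/mL final) were preincubated with compound and NADPH (0.25 mg/mL final) for 30 min at 37 C. Acetylthiocholine/DTNB was then added; thiocholine was read colorimetrically after 10 min at room temperature.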
(In general: Quantitative high-throughput screening tests each substance at several concentrations.)

Assay [3] is described as follows: qHTS assay for small molecule agonists of the p53 signaling pathway (AID 651631; calls by dose curve; further: nearly all actives have a fitted effect of over 15% in size). An outline of the steps:
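HCT-116 p53RE-bla reporter line, 16 h compound treatment at 37 °C, then fluorescence after 2 h with B/G FRET substrate.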

Assay [4] in a line: qHTS assay for small molecules that induce genotoxicity in human embryonic kidney cells expressing luciferase-tagged ATAD5 (AID 651632). Further: nearly all actives have a fitted effect of over 15% in size. An outline of the steps: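 Concentration-response screen for ATAD5 upregulation in HEK293T luciferase reporter cells; 16 hr treatment at 37C, then luminescence after 30 min with Amplite at room temperature.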
The nature of assay [5]: qHTS assay for small molecule agonists of the p53 signaling pathway - cell viability (AID 651633; calls by dose curve;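 further: p53RE-bla HCT reporter cells with a stable beta-lactamase p53 reporter; series mostly up to about 83 µM; nearly all actives have a fitted effect of over 30% in size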). An outline of the steps: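 p53RE-bla cells, seeded at 4,000 per well and rested 5 h at 37 C/5% CO2, received compounds in DMSO for 16 h at 37 C. CellTiter-Glo was then added, and luminescence was read after 30 min at room temperature to gauge cytotoxicity.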
A short description of assay [6]: qHTS assay for small molecules that induce genotoxicity in human embryonic kidney cells expressing luciferase-tagged ATAD5 - cell viability (AID 651634; calls by dose curve; further: nearly all actives have a fitted effect of over 25% in size). An outline of the steps:
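15.5 hr compound or vehicle exposure of HEK293T cells expressing luciferase-tagged ATAD5 at 37C; live-cell protease activity is read by fluorescence after 30 min of CellTiter-Fluor.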

The nature of assay [7]: qHTS assay for small molecule disruptors of the mitochondrial membrane potential - cell viability (AID 720634; calls by dose curve;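 further: human HepG2 liver cancer cells; series mostly up to about 83 µM; nearly all actives have a fitted effect of over 20% in size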). An outline of the steps: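 In this qHTS format, HepG2 cells plated overnight were pinned with compound, incubated 1 hr, and assayed for ATP luminescence with CellTiter-Glo after m-MPI dye addition.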
Assay [8] is described as follows: qHTS assay to test for compound auto fluorescence at 590 nm (red) in HepG2 cells (AID 720674). An outline of the steps: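 Intrinsic compound fluorescence in the red window (Ex/Em 540/590 nm) is measured in attached HepG2 cells exposed for 1 hr, DMSO vehicle as baseline, benchmarked to Rose Bengal sodium.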
Assay [9] in a line: qHTS assay to test for compound auto fluorescence at 535 nm (green) in HepG2 cells (AID 720675).
Assay [10] in a line: qHTS assay to test for compound auto fluorescence at 460 nm (blue) in HEK293 cells (AID 720678). An outline of the steps:
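HEK293, 2,000 cells/well, 10% dialyzed FBS; attach 4-5 hr 37C; pin compound or DMSO; o/n 37C/5% CO2; fluorescence 405/460 nm; triamterene-equivalent units.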

Assay [11] can be described thus: qHTS assay to test for compound auto fluorescence at 590 nm (red) in HEK293 cells (AID 720679). An outline of the steps:
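Intensity at 540nm excitation and 590nm emission is reported as Rose Bengal sodium-equivalent autofluorescence. Measurements followed overnight exposure (37C, 5% CO2) of HEK293 cells, 2,000 per well, to 23 nL compound.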

Assay [12] in a line: qHTS assay to test for compound auto fluorescence at 535 nm (green) in HEK293 cells (AID 720680).
Assay [13] is described as follows: qHTS assay to test for compound auto fluorescence at 590 nm (red) in HEK293 cell free culture (AID 720683). An outline of the steps: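 Tox21 10K library compounds were pinned into cell-free DMEM with 10% FBS and fluorescence was read at excitation 540 nm. Activity is expressed as Rose Bengal sodium equivalency.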
The nature of assay [14]: qHTS assay to test for compound auto fluorescence at 590 nm (red) in HepG2 cell free culture (AID 720684). An outline of the steps:
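Readout: intrinsic compound fluorescence at 590 nm emission after 540 nm excitation, scaled to Rose Bengal sodium. Matrix was cell-free MEM with 10% FBS; DMSO vehicle wells served as control.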

A short description of assay [15]: qHTS assay to test for compound auto fluorescence at 460 nm (blue) in HepG2 cell free culture (AID 720685). An outline of the steps:
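Cell-free plates of MEM plus 10% FBS received 23 nL compound or DMSO vehicle; blue-channel (405/460 nm) intensity scored against triamterene as reference fluorophore.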

A short description of assay [16]: qHTS assay to test for compound auto fluorescence at 535 nm (green) in HepG2 cell free culture (AID 720686).
Assay [17] is described as follows: qHTS assay to test for compound auto fluorescence at 460 nm (blue) in HepG2 cells (AID 720687). An outline of the steps: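 Cells (2,000/well in MEM with 10% FBS) attached overnight at 37 C, then were exposed to compound or DMSO for 1 hr at 37 C, 5% CO2. Fluorescence read at Ex/Em 405/460 nm, expressed as triamterene-equivalent signal.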
Assay [18] in a line: qHTS assay to identify small molecule antagonists of the glucocorticoid receptor (GR) signaling pathway - cell viability counter screen (AID 720693). Further: nearly all actives have a fitted effect of over 55% in size.
Assay [19] can be described thus: qHTS assay for identifying genotoxic compounds that show differential cytotoxicity against isogenic chicken DT40 cell lines with known DNA damage response pathways - wild type cell line (AID 743012). Further: nearly all actives have a fitted effect of over 60% in size. Further: potency means the concentration at half of the fitted maximal effect. An outline of the steps: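 Endpoint: CellTiter-Glo luminescence, 30 min RT. Cells: wild type DT40, 300/well. Exposure: compounds in DMSO, 40 h, 37 C/5% CO2, after ~0.5 h pre-incubation.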

Assay [20] can be described thus: qHTS assay for identifying genotoxic compounds that show differential cytotoxicity against isogenic chicken DT40 cell lines with known DNA damage response pathways - Rev3 mutant cell line (AID 743014). Further: nearly all actives have a fitted effect of over 55% in size. Further: potency means the concentration at half of the fitted maximal effect.
Assay [21] can be described thus: qHTS assay for identifying genotoxic compounds that show differential cytotoxicity against isogenic chicken DT40 cell lines with known DNA damage response pathways - Rad54/Ku70 mutant cell line (AID 743015). Further: nearly all actives have a fitted effect of over 60% in size. Further: potency means the concentration at half of the fitted maximal effect.
Assay [22] can be described thus: qHTS assay to identify small molecule antagonists of the androgen receptor (AR) signaling pathway - cell viability counter screen (AID 743033; further: nearly all actives have a fitted effect of over 45% in size).
Assay [23] in a line: qHTS assay to identify small molecule antagonists of the androgen receptor (AR) signaling pathway using the MDA cell line - cell viability counter screen (AID 743041; further: nearly all actives have a fitted effect of over 45% in size). An outline of the steps:
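qHTS viability read-out; MDA-kb2 AR-luc; R1881-stimulated; 16 h exposure at 37C, 0% CO2; CellTiter-Fluor, 30 min; fluorescence intensity.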

The nature of assay [24]: qHTS assay to identify small molecule antagonists of the thyroid receptor (TR) signaling pathway - cell viability counter screen (AID 743064). Further: nearly all actives have a fitted effect of over 50% in size. Further: potency means the concentration at half of the fitted maximal effect. An outline of the steps:
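Plate GH3.TRE-Luc cells; incubate 4 h at 37 °C; add compound, then T3 to 1 nM final; incubate 23.5 h; add CellTiter-Fluor; incubate 30 min at 37 °C, 5% CO2; read fluorescence.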

Assay [25] in a line: qHTS assay to identify small molecule antagonists of the thyroid receptor (TR) signaling pathway (AID 743065). Further: nearly all actives have a fitted effect of over 55% in size. Further: potency means the concentration at half of the fitted maximal effect. An outline of the steps:
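GH3.TRE-Luc rat pituitary cells carrying two TR response elements driving luciferase were plated for 4 h, given compound plus 1 nM T3 (final), and incubated 23.5 h at 37 C. ONE-Glo luminescence measured reporter inhibition; CellTiter-Fluor fluorescence tracked cytotoxicity.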

Assay [26] deals with thyroid hormone receptor (rat, GH3 cells). Put plainly: qHTS assay to identify small molecule agonists of the thyroid receptor (TR) signaling pathway (AID 743066; calls by dose curve).
The target of assay [27] is Estrogen receptor (Homo sapiens) (UniProt P03372). Put plainly: qHTS assay to identify small molecule antagonists of the estrogen receptor alpha (ER-alpha) signaling pathway (AID 743069; active means well fitted curve in the direction sought with a large enough effect in the signal ratio in the repeat runs, not every such curve was filed as active; the % refers to the signal ratio). An outline of the steps: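 Screening used a UAS-driven beta-lactamase reporter integrated into HEK293 cells expressing ER-alpha, stimulated with 17beta-estradiol alongside test compounds over 18 hr at 37C; signal came from LiveBLAzer B/G FRET fluorescence.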

For assay [28] the target is unchanged. Put plainly: qHTS assay to identify small molecule agonists of the estrogen receptor alpha (ER-alpha) signaling pathway (AID 743075; calls by dose curve).
Assay [29] shares this target. Put plainly: qHTS assay to identify small molecule agonists of the estrogen receptor alpha (ER-alpha) signaling pathway using the BG1 cell line (AID 743079). Further: nearly all actives have a fitted effect of over 20% in size.
A short description of assay [30]: qHTS assay to identify small molecule antagonists of the estrogen receptor alpha (ER-alpha) signaling pathway using the BG1 cell line (AID 743080; calls by dose curve;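 further: BG1 cells stimulated with 17beta-estradiol alongside compound; series mostly up to about 70 µM; nearly all actives have a fitted effect of over 25% in size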). An outline of the steps: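 BG1Luc4E2, endogenous ER-alpha, 4xERE-luc; 5 d charcoal-stripped FBS, phenol red free; 24 h plating; cpd + 17beta-estradiol 21.5 h, 37 C/5% CO2; CellTiter-Fluor viability 30 min, then ONE-Glo luciferase 30 min RT.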

The target of the next assay is Aromatase (Homo sapiens) (UniProt P11511). The experiment in a line: qHTS assay to identify aromatase inhibitors (AID 743083). Further: series mostly up to about 70 µM; nearly all actives have a fitted effect of over 55% in size.
Assay [31] in a line: qHTS assay to identify aromatase inhibitors - cell viability counter screen (AID 743084).
For assay [32], the target named is Aryl hydrocarbon receptor (Homo sapiens) (UniProt P35869). Put plainly: qHTS assay to identify small molecule that activate the aryl hydrocarbon receptor (AhR) signaling pathway (AID 743085).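 Further: HG2L7.5c1 human HepG2 liver cells with stably integrated DRE-driven firefly reporter; series mostly up to about 70 µM; nearly all actives have a fitted effect of over 15% in size.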 An outline of the steps:
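Steps: seed HepG2-AhR-luc cells; allow 5 h at 37C; pin-transfer test compound or vehicle; incubate 24 h at 37C; add viability dye (30 min, 37C) and read fluorescence; add luciferase substrate (30 min, RT) and read luminescence.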

Assay [33] is described as follows: qHTS assay to identify small molecule that activate the aryl hydrocarbon receptor (AhR) signaling pathway - cell viability counter screen (AID 743086).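 Further: HepG2 liver cells carrying the AhR DRE luciferase reporter; series mostly up to about 70 µM; nearly all actives have a fitted effect of over 45% in size.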 An outline of the steps:
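HepG2-AhR-luc (HG2L7.5c1) cells, 4000/well, were preincubated 5 h at 37C, exposed to compound in qHTS format for 24 hr at 37C, then given CellTiter-Fluor for 30 min; viability was read as fluorescence in the reporter wells.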

Assay [34] concerns the target Peroxisome proliferator-activated receptor gamma (Homo sapiens) (UniProt P37231). Put plainly: qHTS assay to identify small molecule agonists of the peroxisome proliferator-activated receptor gamma (PPARg) signaling pathway (AID 743094; active means well fitted activation curve with a large enough effect in the signal ratio in the repeat runs, not every such curve was filed as active; the % refers to the signal ratio). An outline of the steps: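 Fluorescence-based beta-lactamase readout in HEK293H PPARg UAS-bla cells after 17 h compound exposure (37C) and 1 h B/G FRET substrate incubation at room temperature.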

Assay [35] is described as follows: qHTS assay to identify small molecule antagonists of the estrogen receptor alpha (ER-alpha) signaling pathway using the BG1 cell line - cell viability counter screen (AID 743081).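 Further: compound given together with 17beta-estradiol as the ER stimulus; series mostly up to about 70 µM; nearly all actives have a fitted effect of over 45% in size.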

Estrogen receptor (Homo sapiens), sequence (P03372 whole entry, looked up): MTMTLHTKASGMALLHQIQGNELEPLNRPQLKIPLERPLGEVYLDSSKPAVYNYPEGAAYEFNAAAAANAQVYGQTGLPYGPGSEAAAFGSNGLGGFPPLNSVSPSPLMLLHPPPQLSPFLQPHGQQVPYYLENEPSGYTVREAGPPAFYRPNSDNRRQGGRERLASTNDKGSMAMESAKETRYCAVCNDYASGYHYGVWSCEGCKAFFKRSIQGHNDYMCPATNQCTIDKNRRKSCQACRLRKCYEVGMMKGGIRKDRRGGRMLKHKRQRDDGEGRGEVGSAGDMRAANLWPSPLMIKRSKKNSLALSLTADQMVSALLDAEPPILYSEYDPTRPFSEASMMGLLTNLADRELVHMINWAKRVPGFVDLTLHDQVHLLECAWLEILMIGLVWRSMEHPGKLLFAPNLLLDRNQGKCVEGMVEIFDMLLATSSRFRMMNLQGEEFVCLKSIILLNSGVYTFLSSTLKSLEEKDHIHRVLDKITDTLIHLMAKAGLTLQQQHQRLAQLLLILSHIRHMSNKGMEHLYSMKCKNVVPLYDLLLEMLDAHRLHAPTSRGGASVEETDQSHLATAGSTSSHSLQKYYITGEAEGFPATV
Acetylcholinesterase (Homo sapiens), sequence (P22303 whole entry, looked up): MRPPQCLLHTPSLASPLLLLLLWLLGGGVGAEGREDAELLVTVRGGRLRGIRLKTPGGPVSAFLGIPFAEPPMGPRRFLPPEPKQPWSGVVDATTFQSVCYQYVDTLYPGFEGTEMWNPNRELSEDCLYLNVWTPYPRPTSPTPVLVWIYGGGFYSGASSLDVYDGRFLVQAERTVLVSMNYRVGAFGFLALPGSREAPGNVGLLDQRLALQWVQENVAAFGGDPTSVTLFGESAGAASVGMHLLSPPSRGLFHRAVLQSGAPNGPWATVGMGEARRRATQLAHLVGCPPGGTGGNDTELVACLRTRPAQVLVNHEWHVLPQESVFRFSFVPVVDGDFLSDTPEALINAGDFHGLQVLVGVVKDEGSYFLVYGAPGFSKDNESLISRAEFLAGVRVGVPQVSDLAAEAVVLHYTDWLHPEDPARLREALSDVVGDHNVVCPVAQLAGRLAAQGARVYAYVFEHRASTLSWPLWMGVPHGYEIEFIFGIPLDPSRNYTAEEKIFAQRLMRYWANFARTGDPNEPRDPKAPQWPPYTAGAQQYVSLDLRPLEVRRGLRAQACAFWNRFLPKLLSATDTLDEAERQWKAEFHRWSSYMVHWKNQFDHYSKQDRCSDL
Aryl hydrocarbon receptor (Homo sapiens), sequence (P35869 whole entry, looked up): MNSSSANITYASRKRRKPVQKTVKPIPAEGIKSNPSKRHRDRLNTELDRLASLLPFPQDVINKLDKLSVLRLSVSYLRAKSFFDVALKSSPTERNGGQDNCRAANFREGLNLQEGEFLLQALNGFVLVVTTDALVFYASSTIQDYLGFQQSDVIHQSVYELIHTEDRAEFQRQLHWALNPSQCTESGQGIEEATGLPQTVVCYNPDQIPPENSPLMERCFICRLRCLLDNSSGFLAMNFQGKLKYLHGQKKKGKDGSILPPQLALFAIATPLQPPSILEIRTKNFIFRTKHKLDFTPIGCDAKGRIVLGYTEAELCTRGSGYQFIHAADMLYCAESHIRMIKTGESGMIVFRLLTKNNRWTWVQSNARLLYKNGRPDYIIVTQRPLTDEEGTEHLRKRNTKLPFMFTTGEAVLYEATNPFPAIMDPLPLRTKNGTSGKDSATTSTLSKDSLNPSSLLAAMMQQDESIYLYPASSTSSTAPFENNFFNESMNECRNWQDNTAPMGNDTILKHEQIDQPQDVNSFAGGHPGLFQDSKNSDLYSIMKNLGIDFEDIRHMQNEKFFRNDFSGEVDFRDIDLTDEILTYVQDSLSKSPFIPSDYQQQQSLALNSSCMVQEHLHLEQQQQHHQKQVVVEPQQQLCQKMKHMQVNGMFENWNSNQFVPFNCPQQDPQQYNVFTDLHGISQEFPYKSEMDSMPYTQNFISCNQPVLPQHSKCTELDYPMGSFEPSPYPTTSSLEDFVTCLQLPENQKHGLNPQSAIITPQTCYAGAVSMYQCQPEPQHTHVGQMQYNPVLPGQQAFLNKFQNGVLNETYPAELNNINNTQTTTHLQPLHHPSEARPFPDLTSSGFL
Aromatase (Homo sapiens), sequence (P11511 whole entry, looked up): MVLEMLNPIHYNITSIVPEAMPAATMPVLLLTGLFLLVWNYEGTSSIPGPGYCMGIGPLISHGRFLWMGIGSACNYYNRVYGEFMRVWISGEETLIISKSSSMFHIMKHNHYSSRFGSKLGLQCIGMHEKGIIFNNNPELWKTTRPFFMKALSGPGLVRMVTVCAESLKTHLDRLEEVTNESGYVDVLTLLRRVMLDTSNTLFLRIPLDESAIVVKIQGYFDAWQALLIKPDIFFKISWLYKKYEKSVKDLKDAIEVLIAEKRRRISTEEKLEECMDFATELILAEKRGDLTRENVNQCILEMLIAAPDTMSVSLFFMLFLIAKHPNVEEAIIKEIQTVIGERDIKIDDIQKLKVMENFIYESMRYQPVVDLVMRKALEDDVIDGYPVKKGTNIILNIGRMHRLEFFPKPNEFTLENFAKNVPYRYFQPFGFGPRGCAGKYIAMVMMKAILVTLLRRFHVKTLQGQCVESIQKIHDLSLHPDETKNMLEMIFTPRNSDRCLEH
Peroxisome proliferator-activated receptor gamma (Homo sapiens), sequence (P37231 whole entry, looked up): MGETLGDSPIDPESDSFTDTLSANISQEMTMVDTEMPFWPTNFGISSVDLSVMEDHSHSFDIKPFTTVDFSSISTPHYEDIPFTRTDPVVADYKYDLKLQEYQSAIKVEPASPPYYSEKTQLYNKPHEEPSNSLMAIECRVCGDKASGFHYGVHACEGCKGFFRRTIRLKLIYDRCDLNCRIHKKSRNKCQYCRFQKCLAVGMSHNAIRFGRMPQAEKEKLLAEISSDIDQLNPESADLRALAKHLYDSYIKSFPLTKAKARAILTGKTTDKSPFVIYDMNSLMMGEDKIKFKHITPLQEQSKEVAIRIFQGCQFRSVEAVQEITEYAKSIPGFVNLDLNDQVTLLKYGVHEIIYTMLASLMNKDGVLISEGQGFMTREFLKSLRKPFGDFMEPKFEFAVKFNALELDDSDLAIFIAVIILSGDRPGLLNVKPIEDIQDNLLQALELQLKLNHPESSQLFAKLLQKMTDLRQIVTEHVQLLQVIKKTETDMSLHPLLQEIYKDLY

Turning to `Cc1nc2n(c(=O)c1CCN1CCC(C(=O)c3ccc(F)cc3)CC1)CCS2`, the Potency in assay [1] is 9.77 µM (active). For the same compound, the Potency result in assay [2] is “inactive”.

For the compound `Clc1ccc([C@@H]2C[C@H]3CC[C@@H]2N3)cn1`, the Potency entry in assay [3], in [5], in assay [6], in [18], in assay [19] and in assay [20] was “inactive” throughout. Moreover, the Potency entry in assay [21], in assay [22], in assay [24], in [25], in [28] and in [29] was “inactive” each time. The Potency entry (in the assay with Aromatase (Homo sapiens); in [33]) was “inactive” in each case. Moreover, the compound was called inactive in assay [4], in assay [7], in assay [8], in assay [9], in assay [10] and in [11]. Further, the call in [12], in assay [13], in assay [14], in assay [15], in assay [16] and in assay [17] was inactive. Further, the result in assay [23], in assay [26], in assay [27], in [30], in [31] and in assay [32] was inactive. In addition, the call in [34] was inactive.

With `C[C@@H]1O[C@@H]1P(=O)(O)O`, in assay [32], the call was inactive.

As to `S=P(N1CC1)(N1CC1)N1CC1`, the results for the Potency in [1] and in [2] were 33.4 µM (active) and 74.8 µM (active), respectively.

For the compound `CCC(=O)O[C@](Cc1ccccc1)(c1ccccc1)[C@H](C)CN(C)C`, the Potency result in assay [3], in [5], in assay [6], in assay [18], in [22] and in assay [35] was “inactive” in each case. Besides, the compound was classed as inactive in assay [4], in assay [7], in assay [8], in assay [9], in [10] and in assay [11]. Further, the outcome in assay [12], in [13], in [14], in [15], in [16] and in [17] was inactive. Also, the compound was called inactive in [23] and in assay [26]. Also, the Potency in assay [19] was 38 µM (active); in [20], 60.3 µM (active); in [21], 67.6 µM (active); in [24], 26.9 µM (active); in assay [25] it was 53.7 µM (active).

Regarding `COc1cc(C(=O)NCc2ccc(OCCN(C)C)cc2)cc(OC)c1OC`, in assay [2], the Potency entry is “inactive”.
